The source of these data is PubChem BioAssay AID652054 (National Center for Advancing Translational Sciences (NCATS), 2013).

Screen size: about 360,000 compounds; about 9,100 (2.5%) were called active. Inconclusive results (about 4%) are left out. No stated cut-off is given here; in the data, active means max response below about -50%; inconclusive means no clear call, values can overlap the other calls; inactive means above that. For the sample, actives were picked, then their nearest neighbours and some compounds at random.
On the % scale 0 is the no-effect control and ±100 the full control effect.

For this test, the target named is D(3) dopamine receptor (Homo sapiens) (UniProt P35462). In words: qHTS of D3 Dopamine Receptor Antagonist: qHTS. To be noted: D3R cells, DiscoveRx beta-arrestin luminescence, antagonist mode; stronger effect = lower value. The procedure, abridged: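 Cells plated overnight at 1500 cells/well, then exposed to library compounds with dopamine controls for 90 minutes at 37 degrees C. DiscoveRx reagent added for 30–60 minutes at room temperature; luminescence read, quantitative HTS format.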
D(3) dopamine receptor (Homo sapiens), sequence (P35462 whole entry, looked up): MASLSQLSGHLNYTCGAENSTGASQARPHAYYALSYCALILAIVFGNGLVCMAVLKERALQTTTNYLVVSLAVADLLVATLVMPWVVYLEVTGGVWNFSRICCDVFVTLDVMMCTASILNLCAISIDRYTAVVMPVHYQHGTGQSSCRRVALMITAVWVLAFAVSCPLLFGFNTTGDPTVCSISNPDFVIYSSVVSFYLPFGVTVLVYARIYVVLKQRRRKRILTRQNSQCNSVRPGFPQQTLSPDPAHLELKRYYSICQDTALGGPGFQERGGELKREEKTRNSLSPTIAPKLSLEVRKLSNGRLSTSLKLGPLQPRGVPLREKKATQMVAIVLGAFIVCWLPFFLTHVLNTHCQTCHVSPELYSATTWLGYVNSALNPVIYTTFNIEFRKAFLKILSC
On the technique in general: qHTS replaces the single test concentration by a dilution series.
On to `COc1cc(CC(=O)NCc2cccs2)cc(OC)c1OC`, for which the max response, negative = inhibition is -6.25% (inactive).
Regarding `CCC1NC(=O)c2cccnc2-n2c1nc1ccc(C)cc1c2=O` (stereo not given), the max response, negative = inhibition is 16.9% (inactive).
Under `COc1cc(CNCc2ccc(OC)c3ccccc23)cc(OC)c1OC` stands 4.84% (inactive); under `CCCNC(=O)C1(C)CCN(Cc2csc(-c3ccc(Cl)cc3)n2)C1` (stereo not given), -103% (active); under `Cc1ccc2c(c1)C1CN(C)CCC1N2C(=S)Nc1ccc(Cl)cc1Cl` (stereo not given), -8.46% (inactive).
Under `COCCCNc1nc2ccccc2nc1NS(=O)(=O)c1ccc(F)cc1` stands 0.291% (inactive); under `COc1cc2ccc(C(C)=O)c(O)c2cc1OC`, -9.5% (inactive).
As for `O=C(Nc1ccc(OCCO)cc1)c1csc([C@H]2C[C@H](O)[C@@H](CO)O2)n1`, the max response, negative = inhibition was -7.51% (inactive).
As for `c1ccc2c(c1)nnn2-c1ccncc1`, the max response, negative = inhibition is -16.5% (inactive).
Under `O=C(c1ccco1)N1CCN(Cc2cccc(C(F)(F)F)c2)CC1` stands 19.4% (inactive); under `CC1(C(=O)NS(=O)(=O)c2ccccc2)CCN1C(=O)Cc1ccc(-c2ccccc2)cc1` (stereo not given), -7.77% (inactive).
Under `CCCCC(O)C1=C[N+](=O)CC=C1` (stereo not given) stands 7.65% (inactive); under `CCN(CC)CCCNC(=O)c1cc2c(=O)[nH]c3ccc(C)cc3c2s1`, -89.2% (active).
Under `O=C1c2ccccc2C(=O)c2c1cccc2N1CCN(Cc2ccccc2)CC1` stands -83% (active); under `CCC(C(=O)Nc1ccc2c(c1)OCCO2)c1ccccc1` (stereo not given), -13.2% (inactive).
On to `CC1(C(=O)NCc2ccccc2)CN(S(C)(=O)=O)CC(=O)N1CC(F)(F)F` (stereo not given), for which the max response, negative = inhibition is 17.5% (inactive).
For `CCCn1c(N)c(C(=O)CSc2nnc(Cc3cccs3)n2C2CC2)c(=O)[nH]c1=O`, the max response, negative = inhibition was 31% (inactive).
Regarding `CCc1nc2ccc(C(=O)N3CCC(O)(Cc4ccccc4)CC3)cn2c1N(C)C(=O)Cc1ccccc1`, the max response, negative = inhibition was -22.4% (inactive).
Consider `CCOC(=O)C1Sc2[nH]c(=O)sc2C(c2ccc(Cl)cc2)C1C(=O)OCC` (stereo not given), for which the max response, negative = inhibition is -67.4% (active).
Take `Cc1cccc2c1-c1sc(C(=O)NCCCN3CCc4ccccc4C3)cc1CO2`: the max response, negative = inhibition is -63.3% (active).
Regarding `COc1ccccc1N1CCN(CC(=O)NC(=O)NCc2ccco2)CC1`, the max response, negative = inhibition is -22.2% (inactive).
For `COc1ccccc1N1CCN(CCCCOc2ccc(F)cc2)CC1`, the max response, negative = inhibition was -78.2% (active).
Under `CC(=O)NC1C(Oc2ccc(C=O)cc2)OC(COC(C)=O)C(OC(C)=O)C1OC(C)=O` (stereo not given) stands 14.4% (inactive); under `COc1ccc(S(=O)(=O)N2CCC(C(=O)NCCC(=O)NCCc3cccc(F)c3)CC2)cc1`, 9.47% (inactive); under `CNC(=O)C[C@H]1C(=O)N(Cc2ccccc2)C[C@@H]1CSC`, -17.4% (inactive).
As for `NCCCCC(C(=O)O)N(C(=O)OCc1ccccc1)C(=O)OCc1ccccc1` (stereo not given), the max response, negative = inhibition was -55.1% (active).
Take `O=C1Cc2ccccc2Sc2ccc(Cl)cc21`: the max response, negative = inhibition is -51% (active).
Turning to `CCCCCNC(=O)C(c1ccc(OC)cc1)n1c(=O)c(-c2ccccc2)nc2ccccc21` (stereo not given), the max response, negative = inhibition is 3.45% (inactive).
Under `CCOC(=O)N1CCN(C(=O)C[C@@H]2C[C@@]3(C(=O)OC)CCCCC=C3N(CCC3=CCCCC3)C2=O)CC1` stands 18.8% (inactive); under `C[C@H]1CN([C@@H](C)CO)C(=O)CCCn2nncc2CO[C@@H]1CN(C)S(=O)(=O)c1cccc(C#N)c1`, 12.3% (inactive); under `COc1ccc(CCNC(=O)COC(=O)/C=C/c2cccs2)cc1OC`, -11.9% (inactive).
`Cc1ccc(Cc2c(-c3ccccc3)nc3ccc(Cl)cn23)cc1`: the max response, negative = inhibition is 5.55% (inactive).
Under `COc1ccc([C@H]2CC(=O)C[C@@H](CCn3cc(CC4CCCC4)nn3)O2)cc1` stands 5.27% (inactive); under `Oc1ccc2ccccc2c1N=Nc1nccs1`, -67.4% (active); under `CCOc1cc(C)c(S(=O)(=O)NCc2ccccn2)cc1C`, 4.2% (inactive).
Regarding `CCc1nc2c(OCC(=O)C(C)(C)C)cccn2c1N(C)C(=O)c1ccccc1F`, the max response, negative = inhibition was -24.2% (inactive).
In the case of `COc1ccccc1N1CCN(c2ccc([N+](=O)[O-])nc2)CC1`, the max response, negative = inhibition was 5.81% (inactive).
Under `O=C(CSc1cccc[n+]1[O-])c1ccc(Cl)cc1` stands -3.66% (inactive); under `Cc1cc(C#N)c(SCC(N)=O)nc1-c1ccc(F)cc1`, 9.54% (inactive).
Under `COc1ccccc1OCCCCCCN1CCN(C)CC1` stands 0.923% (inactive); under `COc1ccc(C(CNC(=O)COc2ccccc2OC)N2CCCCC2)cc1` (stereo not given), -53.8% (active); under `N#Cc1cccc(NC(=O)C2CCCN(C(=O)c3ccc(Cl)cc3)C2)c1` (stereo not given), 0.782% (inactive).
With `CC(=O)N/C(=C\c1ccccc1)C(=O)OC(C)C(=O)N(C)c1ccccc1` (stereo not given), the max response, negative = inhibition was -13.3% (inactive).
Under `Cc1ccc(OCCNC(=O)CN2C(=O)NC3(CCCC3)C2=O)cc1` stands -22.9% (inactive); under `CC(=O)c1ccc(NC(=O)Nc2ccc([N+](=O)[O-])cc2C)cc1`, -18.2% (inactive).
On to `CC(CNc1ccc([N+](=O)[O-])cc1)NC(=O)c1ccccc1Br` (stereo not given), for which the max response, negative = inhibition was 3.2% (inactive).
On to `CC(C)C(c1nnnn1Cc1ccccc1)N1CCC(C(N)=O)CC1` (stereo not given), for which the max response, negative = inhibition is 14.4% (inactive).
Under `O=C1NC(Cc2ccccc2)c2nc3ccc(Br)cc3c(=O)n2-c2cc3ccccc3cc21` (stereo not given) stands -0.847% (inactive); under `COc1cc(F)ccc1-c1cc(C(=O)NCC2CCCCC2)[nH]n1`, -75.3% (active); under `COc1ccccc1CNC(=O)c1cc(-c2cc(F)ccc2OC)n[nH]1`, 18.6% (inactive).
Under `COc1cc(NC(=O)c2cc(-c3ccc(F)cc3OC(C)C)n[nH]2)cc(OC)c1OC` stands 6.57% (inactive); under `CC(=O)c1ccc(Nc2nc(C(N)c3ccccc3)cs2)cc1` (stereo not given), 2.63% (inactive); under `C[C@@H]1CN([C@@H](C)CO)S(=O)(=O)c2ccc(-c3ccc(C(=O)N(C)C)cc3)cc2O[C@@H]1CN(C)Cc1ccccc1C(=O)O`, 16.1% (inactive).
Under `COc1ccc(Cn2nnc3c(=O)[nH]c(C4CCN(C(=O)c5ccccc5Cl)CC4)nc32)cc1` stands -22.4% (inactive); under `COc1ccc(F)c(-c2nc(CN3CCC(c4ccccc4)CC3)c(C)o2)c1`, -19.4% (inactive); under `COc1ccc(CN2CCC(c3nc4ccc(Cl)cc4[nH]3)CC2)cc1`, -101% (active).
Consider `CCOc1ccccc1NC(=O)CCN1CCN(S(=O)(=O)c2ccc(OC)cc2)CC1`, for which the max response, negative = inhibition was 38.4% (inactive).
Turning to `CCCCC[C@H](C)N1C[C@@H](COCc2ccccc2)Oc2cc(N3CCC[C@@H]3CO)ccc2S1(=O)=O`, the max response, negative = inhibition is 8.76% (inactive).
Under `CCCOc1ccc(F)cc1-c1cc(C(=O)Nc2ccc(F)cc2)[nH]n1` stands 12.6% (inactive); under `CSc1ncccc1C(=O)N1CCCC(Nc2ccc(F)c(F)c2)C1` (stereo not given), 1.51% (inactive); under `Cc1cc(C)n2c(NCc3ccccc3)c(CC(C)C)nc2n1`, 5.03% (inactive).
Under `CCOC(=O)[C@]12CCCC=C1N(CCC1=CCCCC1)C(=O)[C@H](CC(=O)N1CCSCC1)C2` stands 21.2% (inactive); under `Cc1cccc(C)c1NC(=O)CCCSc1nnc(-c2ccco2)n1-c1ccccc1`, -8.78% (inactive); under `N=c1c2c3c(sc2ncn1CCCN1CCOCC1)CCCCC3`, 8.56% (inactive).
For `Cc1n[nH]c(=S)n1/N=C/c1ccc(Br)o1`, the max response, negative = inhibition was -55% (active).
Under `Clc1ccc(-n2nnnc2-c2cnc(-c3ccccn3)nc2-c2cccs2)cc1` stands -60.1% (active); under `COC(=O)c1ccc2nc(-c3ccccc3)c(Cc3ccc(OC)cc3C)n2c1`, -9.42% (inactive).
Under `CCCCNC(=O)C[C@@H]1C[C@@]2(C(=O)OCC)CCC=C2N(Cc2cccc3ccccc23)C1=O` stands 0% (inactive).
Under `Cc1ccsc1/C=N/n1c(=S)[nH]nc(C)c1=O` stands -20.9% (inactive).
As for `CCC(C)C(CO)NC(=O)/C=C/[C@H]1O[C@@H](n2cnc3c(NC(=O)c4ccccc4)ncnc32)[C@H](O)[C@@H]1O` (stereo not given in full), the max response, negative = inhibition is 10.7% (inactive).
Under `Cc1ccc(-c2nc3c(Cl)cc(C(F)(F)F)cn3c2Cc2cccc(Cl)c2)cc1` stands 50.6% (inactive).
With `Cc1ccc(-c2c(N)nc3ncccn23)cc1`, the max response, negative = inhibition is 1.01% (inactive).
For `O=C(Nc1nccs1)C1CCCN1S(=O)(=O)c1cccc2cccnc12` (stereo not given), the max response, negative = inhibition was -56.6% (active).
Regarding `COCCCNCCOCCOc1ccc(Cl)cc1Br`, the max response, negative = inhibition was -97.1% (active).
Under `Cc1sc2ncnc(SCC(=O)NC3CCS(=O)(=O)C3)c2c1C` (stereo not given) stands -20.5% (inactive).
In the case of `CC(C)NC(=O)N1Cc2cc(C(=O)NCC(F)(F)F)nc(-c3cccc(-c4cc5ccccc5o4)c3)c2[C@@H]1CCO`, the max response, negative = inhibition is 18.7% (inactive).
Under `Cc1cccc(N2CCN(C(=O)c3cc4c(=O)[nH]c5ccccc5c4n3C)CC2)c1C` stands 2.48% (inactive); under `CCOC(=O)C(C)n1cnc2c(nnn2-c2cccc(OC)c2)c1=O` (stereo not given), -57.8% (active).
With `COC(=O)[C@]12CCCCC=C1N(Cc1ccco1)C(=O)[C@H](CC(=O)NCC1CCCCC1)C2`, the max response, negative = inhibition was -0.188% (inactive).
Under `CCOc1ccc(C(=O)Nc2nccs2)cc1[N+](=O)[O-]` stands 2.71% (inactive); under `COc1cccc(-c2nc3nc(C)cc(C)n3c2NC2CCCCC2)c1`, -19.4% (inactive).
For `CCN(CC)CCNC(=O)c1cc(S(C)(=O)=O)ccc1OC`, the max response, negative = inhibition is -60.5% (active).
As for `COc1cccc(OC)c1C(=O)N1CCN(Cc2ccccc2F)CC1`, the max response, negative = inhibition is -6.64% (inactive).
Under `O=C(COc1ccccc1[N+](=O)[O-])NC1CC1` stands 16.3% (inactive); under `Cc1cc(Br)cn2c(Cc3cccc(F)c3)c(-c3cccc(Br)c3)nc12`, 0.913% (inactive); under `C=CCn1nc(C(=O)OCC)cc1-c1sc(NC(=O)c2ccccc2)nc1C`, 26.8% (inactive).
Regarding `Cc1ccc(CN2CCN(Cc3ccc4ncccc4c3)CC2CCO)cc1` (stereo not given), the max response, negative = inhibition is -16% (inactive).
Take `COc1ccc(NC(=O)[C@H](NC(=O)[C@@H]2Cc3ccccc3CN2)c2ccccc2)cc1`: the max response, negative = inhibition was -97.8% (active).
Under `O=C(NCc1ccccc1)C1c2ccccc2OCC(=O)N1CCCN1CCOCC1` (stereo not given) stands 0.216% (inactive); under `O=C(NCC(O)c1nc2ccccc2[nH]1)c1ccc(Br)cc1` (stereo not given), -3.7% (inactive).
